# Molecular target: FGF2
# Assay: pooled miR-30 sensor sort-seq; sequence = guide strand
# Details: shRNA
# Also: reference of the scale not given here.
row,Sequence,sensor-assay potency score (higher = more potent)
1,AACGGTTAGCACACACTCCTTT,0.1
2,TAGTTATTAGATTCCAATCGTT,-0.676
3,TGGTGTATTTCCTTGACCGGTA,-0.344
4,TATTAGATTCCAATCGTTCAAA,-0.684
5,TGAGGGTCGCTCTTCTCCCGGA,-0.455
6,ATAGACACAACTCCTCTCTCTT,-0.298
7,TTGCAGTACAGCCGCTTGGGGT,-1.34
8,TAGCTTGATGTGAGGGTCGCTC,-0.132
9,TTCAGTGCCACATACCAACTGG,-0.475
10,TAGAAGCCAGTAATCTTCCATC,-0.587
11,TTGATAGACACAACTCCTCTCT,0.382
12,TCCATCTTCCTTCATAGCCAGG,-1.98
13,TTTGCAGTACAGCCGCTTGGGG,-0.977
14,TTTGATAGACACAACTCCTCTC,0.744
15,TAACGGTTAGCACACACTCCTT,-1.27
16,AAAAAAGAAACACTCATCCGTA,0.00256
17,TAGACACAACTCCTCTCTCTTC,-0.65
18,TTAGAAGCCAGTAATCTTCCAT,0.816
19,TAGCTTTCTGCCCAGGTCCTGT,-0.929
20,TATACTTCTTCTTTCATGTGAA,0.715
21,TTGGAAGAAAAAGTATAGCTTT,0.162
22,TTCTAAAATATACTTCTTCTTT,-0.418
23,TAACACATTTAGAAGCCAGTAA,-0.0447
24,TTTGGATCCAAGTTTATACTGC,-0.268

# Molecular target: FGFR1
# Assay: as above
# Details: shRNA
row,Sequence,sensor-assay potency score (higher = more potent)
1,TTTATAGTAGTCGATGTGGTGA,-0.221
2,TTTTAATATATAGCAACTGATG,-1.31
3,TTGTGCACAGCCATCTGGCTGT,-0.135
4,TGTAGCAGTATTCCAGCCCTGG,-0.142
5,TTGTCTTTTTATAGTAGTCGAT,-0.804
6,TGTCTTTTTATAGTAGTCGATG,-1.03
7,TTACACATGAACTCCACGTTGC,0.903
8,TAAATCTCTGGTAACGACCCTT,0.102
9,TTGTAGACGATGACCGACCCCA,-0.237
10,TCTGTCACCAGGACATTCCTGG,0.104
11,TTCTTTTCCATCTTTTCTGGGG,-0.274
12,TTGAACTTCACTGTCTTGGCAG,0.751
13,TTTTATAGTAGTCGATGTGGTG,-0.492
14,TTGAAGGTGGGTCTCTGTGAGG,-0.69
15,ATCATGTACAGCTCGTTGGTGC,-0.372

# From the OligoGym collection
